Laboratory results: the supplement of paper PMC8728848
About 410 targets per protein were measured; listed, in parts, are those with the strongest signals and a random draw of the rest.

Assays:
Experiment in all cases: glycan array binding signal (z-score within array); higher = stronger binding
Conditions in all cases: glycan notation: IUPAC condensed, linker removed
[1] = biological target: Gal3S(b1-4)[Fuc(a1-3)]GlcNAc6S
In short: (§1)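 Negative Z-scores can be read as non-binding. The Z-score is calculated within each array and then averaged across arrays of one protein sequence at different concentrations or buffers and across linkers. Arrays, 3228 in all, were curated from the Consortium for Functional Glycomics database and kept only where the protein sequence was available.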

[2] = biological target: GlcNAc(a1-3)Gal(b1-4)GlcNAc
In short: as §1

[3] = biological target: GlcNAc(a1-4)Gal(b1-3)GlcNAc
In short: as §1

[4] = biological target: GlcNAc(b1-3)Gal(b1-4)GlcNAc(b1-6)[GlcNAc(b1-3)]Gal(b1-4)GlcNAc
In short: as §1

[5] = biological target: Man(a1-2)Man(a1-2)Man(a1-3)Man
In short: as §1

[6] = biological target: Neu5Ac(a2-3)Gal(b1-3)GlcNAc
In short: as §1

[7] = biological target: Neu5Ac(a2-3)Gal(b1-4)GlcNAc(b1-3)Gal(b1-3)GlcNAc
In short: as §1

[8] = biological target: Neu5Ac(a2-3)Gal(b1-4)[Fuc(a1-3)]GlcNAc
In short: as §1

[9] = biological target: Neu5Ac(a2-6)Gal(b1-4)GlcNAc(b1-2)Man(a1-3)[GlcNAc(b1-2)Man(a1-6)]Man(b1-4)GlcNAc(b1-4)GlcNAc
In short: as §1

[10] = biological target: Neu5Ac(a2-6)Gal(b1-4)GlcNAc(b1-3)Gal(b1-3)GlcNAc
In short: as §1

[11] = biological target: Neu5Ac(a2-8)Neu5Ac(a2-3)[GalNAc(b1-4)]Gal(b1-4)Glc
In short: as §1

[12] = biological target: Neu5Ac9Ac(a2-3)Gal(b1-4)GlcNAc
In short: as §1

[13] = biological target: Neu5Ac9Ac(a2-6)Gal(b1-4)GlcNAc
In short: as §1

[14] = biological target: Neu5Gc(a2-3)Gal(b1-4)GlcNAc(b1-3)Gal(b1-4)GlcNAc(b1-2)Man(a1-3)[Neu5Gc(a2-3)Gal(b1-4)GlcNAc(b1-3)Gal(b1-4)GlcNAc(b1-2)Man(a1-6)]Man(b1-4)GlcNAc(b1-4)GlcNAc
In short: as §1

B1: Epa10 (protein)
chain: MNEKIFRYLTLLFLFELARSLPVEDKLNIKKVFEKRAVDFTPFAHYPRPEGCSSPPNSVSVGLHMNLYNYPYLYVKPSTKGMFTNDTNSDADGETDGDSAGGIEGRAGQCWNPEYQDPNFPRFGYKQYGEFGASDNVNGDISWDHNEFTEGCKPVLAALPPGYNYPDEITFSNFTMVLSGYFKPKTSGVYKFELKADDFILFNFGAKNAFECCNREESIDNFGPYVAYAMWPNQADQELEVYLFEDSYYPLRLFYNNRDYHSKFKIGFYPPGQTTITFDFDGYLFMLDDTGNECRDSIRYRTVCDDKVVDDTTYSTRYSTSMVPGGGSDVITIYYIRMKCEEEDCLGQWDPINNVCYSPDDCADDGGYWNGQMCDQSCKLEGGIVNPDTGDCDKSCIESGGFLDENGNCDTTCRDDGGMLVEGQCDYQCKEAGGILVGDHCDTTCVDSGGKLNEDGTCDHSCRDQGGQLDENGECDTSCKDSGGMLIEGECDTSCKDEGGQLDDNNECINHCKDQGGIIDENGNCDTSCKDSGGKLDESGACDTSCRDDGGIIDENGNCNTTCRDDGGIIVGDHCDTSCRDAGGILIEDHCDTTCRDSGGKLNEDGTCDHSCRDQGGQLDENGKCDYSCKNGGGKLDEDGNCDMSCKENGGKLDENGDCDLSCKEDGGKLDGNGDCDYSCKEEGGVIDESGNCNTTCKDSGGQIIDGECNYGCIEVGGVVIDGECDTSCIDSGGILDGDGNCDRSCIESGGVLEDGACNTTCRDSGGQLNVDGTCDTSCRDDGGMLVEGQCDYQCKEAGGILEDGECVFPPTSSSTSETSSTTDQSSLQSDDSSMESSSTPMDSSTIESSSSEIITSESESESVPIASSSSEVMTSESESESIPILTSSSEIPIASSSSEIPVASSSSEIIIPESESESVPVASSSSEIPIASSSSEIPVASSSSEIPVASSSSEIIIPESESESIPIESTSSEAVSSRSESDSSYPTPTPTTTTITTWPNPIQPTTSNSSPIVSSSTETPGIAESSSRISDLESSRRTSILGDDRTRTRTTITSTITEDGQIITITTTVTGFVPEPTGETEGNGSDDENPENPIENNTDENEFLDPEFTDDIPDDPAGPEDNGNGPVNPEQGNDNDPVNLEDSGNNGAVNPEQAPVNDEDNGGNDPVNPEQDNNNGPANPGQDSTNGSGNSDQIDNNPPTPEENAGDGNSNGNDPADPSRRTSILGDERTRASPGGTSQPTGANGNVNGNSPGANVNGGGTGNSNNNNNNNNNNNNGNAPNGGDGSNGDANQGPSRRTSLLGDERTRAGQAAPTGGSSPDNGIAGDTSNNGGAIVSQQVDDGGAGSPRRTSILGDVRSRTTLNGEVLNFEGSGVRRAVAGNLALPLMMVGLVFNL
[1]
  glycan array binding signal (z-score): -0.35
[2]
  glycan array binding signal (z-score): -0.222
[3]
  glycan array binding signal (z-score): -0.238
[4]
  glycan array binding signal (z-score): -0.312
[5]
  glycan array binding signal (z-score): -0.264
[6]
  glycan array binding signal (z-score): -0.234
[7]
  glycan array binding signal (z-score): -0.284
[8]
  glycan array binding signal (z-score): -0.278
[9]
  glycan array binding signal (z-score): -0.287
[10]
  glycan array binding signal (z-score): -0.258
[11]
  glycan array binding signal (z-score): -0.27
[12]
  glycan array binding signal (z-score): -0.271
[13]
  glycan array binding signal (z-score): -0.297
[14]
  glycan array binding signal (z-score): -0.292
